Holding throughout (assay): NCI-60 one-dose screen, 48 h (100 = growth as untreated, 0 = no growth, -100 = all killed)
Holding throughout (details): 10 µM unless noted

Assay [1] relates to DU-145 prostate.
In assay [2] the test system is K-562 leukemia.
For assay [3], the system named is MALME-3M melanoma.
For assay [4], the system named is MDA-MB-231 breast.
For assay [5], the system named is RXF 393 renal.
The test system of assay [6] is SF-268 CNS.
The test system of assay [7] is SF-295 CNS.
The subject of assay [8] is SF-539 CNS.
The subject of assay [9] is UACC-257 melanoma.
Assay [10] deals with M14 melanoma.
Assay [11] has as its system HCT-15 colon.
Assay [12] concerns HT29 colon.
The subject of assay [13] is SNB-75 CNS.
In assay [14] the test system is SNB-19 CNS.
In assay [15] the test system is U251 CNS.
The subject of assay [16] is PC-3 prostate.
Assay [17] relates to SK-MEL-5 melanoma.
The test system of assay [18] is UACC-62 melanoma.
The subject of assay [19] is LOX IMVI melanoma.
For assay [20], the system named is SK-MEL-28 melanoma.

From PubChem BioAssay (NCI) come the findings set out here.

Compounds without any hit were thinned out: in the full panel of roughly 83,000, 20% have a hit.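 Assay: single dose, 48 h. Readout: percent growth (0 = no net growth; negative = cell death). Active: <10.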 A number with no mark means an inactive call. Active and inactive are the calls of the source.

Take `O=C(Nc1ccc(Nc2ccncc2)cc1)c1ccc([N+](=O)[O-])cc1`: the growth in [1] was 68.7%; in assay [2], 19.5%; in assay [3] it was 59.1%; in [4] it was 93.5%; in [5], 91.6%; in assay [6] it was 91.9%. In addition, the growth is 79.6% in assay [7]; 88.8% in assay [8]; 96.9% in [9]; 65.1% in assay [10]; 77.5% in assay [11]; 63.4% in assay [12]. For the same compound, the growth in assay [13] is 92%; in assay [14] it was 80.1%; in assay [15] it was 38%; in assay [16], 70%; in [17] it was 73.1%; in assay [18], 15.4%. For the same compound, the growth is 62.3% in [19] and 84.9% in [20].

Turning to `COc1ccc(-c2cc(-c3ccccc3)nc(NCCNc3ccnc4cc(Cl)ccc34)n2)cc1`, the growth in assay [1] is -73.8% (active); in assay [2], -47.1% (active); in [3], -77.1% (active); in assay [4], -89.8% (active); in [5], -87% (active); in assay [6], -40.1% (active). The growth was -75.4% (active) in assay [7]; -81.7% (active) in [8]; -78.8% (active) in assay [9]; -78.7% (active) in assay [10]; -81% (active) in assay [11]; -48.8% (active) in [12]. Besides, the growth in [13] was -68.3% (active); in assay [14] it was -83.7% (active); in assay [15], -84.3% (active); in assay [16], -81.8% (active); in assay [17], -97.6% (active); in assay [18] it was -89.9% (active). Further, the growth in [19] is -79% (active); in [20], -92.8% (active).

On to `COc1c(B(O)O)cccc1-c1nc2ccc3[nH]ncc3c2c2c1CCC2`, for which the growth was 63.3% in assay [1]; 77.9% in assay [2]; 98.4% in assay [3]; 40.7% in [4]; 4.27% (active) in assay [5]; 65.9% in [6]. The growth is 86.9% in assay [7]; 54.7% in assay [8]; 111% in assay [9]; 65% in [10]; 54.7% in assay [11]; 63.8% in assay [12]. Moreover, the growth is 32.7% in [13]; 82.3% in [14]; 66.1% in [15]; 60.2% in assay [16]; 52.4% in [17]; 57.6% in assay [18]. Also, the growth in [19] is 53.3%; in assay [20], 86.3%.

With `C[C@]12CCc3nc(Nc4ccccc4)sc3C1=CC[C@@H]1[C@@H]2CC[C@]2(C)/C(=N/NC(N)=S)CC[C@@H]12`, the growth in [1] was 36.3%; in assay [2], 9.46% (active); in assay [3] it was 69.5%; in assay [4], 56.3%; in [5], -8.56% (active); in assay [6] it was 49.3%. Further, the growth in [7] is 21.2%; in assay [8] it was 37.3%; in assay [9], 67.9%; in assay [10] it was 73.1%; in assay [11], -11.6% (active); in assay [12], 5.72% (active). In addition, the growth in [13] is 35.3%; in assay [14] it was 62.1%; in [15], 37.3%; in [16] it was 26.6%; in assay [17], 38.1%; in [18], 42.6%. Moreover, the figures for the growth in [19] and in [20] were 69.6% and 63.6%, respectively.

`O=C1/C(=C/c2ccc(OCc3ccccc3)cc2)Oc2cc(OCCN3CCCCC3)ccc21`: the growth in assay [1] was 91.9%; in [2] it was 9.17% (active); in assay [3], 67.8%; in [4] it was 80.9%; in assay [5], 60.8%; in assay [6], 77.4%. Also, the growth was 92.9% in assay [7]; 69.5% in assay [8]; 90% in assay [9]; 60.8% in assay [10]; 14% in assay [11]; 33.2% in [12]. Besides, the growth was 83% in assay [13]; 94.3% in assay [14]; 69.8% in assay [15]; 74.9% in assay [16]; 61.6% in assay [17]; 61% in [18]. The results for the growth in [19] and in assay [20] were 52.3% and 78.4%, respectively.

Consider `O=C(Nc1cccc2cccnc12)c1cc(C(=O)c2ccc(Cl)cc2)n2ccc(-c3ccncc3)cc12`, for which the growth in assay [1] was 106%; in assay [2], 113%; in [3], 90.7%; in assay [4], 110%; in [5], 104%; in assay [6] it was 97.8%. Besides, the growth in [7] is 98.9%; in [8], 99.7%; in assay [9], 97.7%; in assay [10], 96.1%; in assay [11] it was 99.1%; in assay [12], 100%. For the same compound, the growth is 86.6% in assay [13]; 104% in [14]; 103% in assay [15]; 95.3% in assay [16]; 97.2% in assay [17]; 104% in assay [18]. For the same compound, the figures for the growth in [19] and in [20] were 101% and 98.2%, respectively.

`COc1cc(Cl)cc(-c2nn(C(=O)NS(=O)(=O)c3ccccc3)cc2-c2ccncc2)c1`: the growth in assay [1] is 82.5%; in assay [2], 86.3%; in assay [3] it was 96.4%; in assay [4] it was 62.6%; in [5] it was 79.2%; in [6], 81.1%. For the same compound, the growth in assay [7] is 97.9%; in assay [8], 48.2%; in assay [9] it was 110%; in [10] it was 86.4%; in assay [11], 111%; in [12], 41.1%. Also, the growth was 3.59% (active) in [13]; 105% in assay [14]; 81.5% in [15]; 91.4% in [16]; 93.3% in assay [17]; 82.7% in assay [18]. Also, the growth in assay [19] is 59.1%; in assay [20], 98.7%.
